Results taken from PubChem BioAssay AID1159580 (chemical genetic matrix, 2015).
About 2,000 (36%) of roughly 5,500 compounds were called active. Roughly 18% stayed inconclusive and do not appear here. No stated cut-off is given here; in the data, active means normalized growth mostly below about 0.91 (no sharp cut-off); inconclusive means no clear call, values can overlap the other calls; inactive means mostly above about 0.92. The list shows a part of the results.

Experiment: chemical genetic growth profiling, strain panel (AID 1159580);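 further: tested at 20 µM; growth read once vehicle control cultures reached saturation at 30 °C; 1 = growth at the plate median or of vehicle wells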
Conditions: growth OD

Measured: normalized growth

Cc1onc(-c2ccccc2Cl)c1C(=O)N[C@@H]1C(=O)N2[C@@H]1SC(C)(C)[C@@H]2C(=O)O
inactive: S. cerevisiae deletion strains, locus YJR066W, strain TOR1, stronger effect = lower value 0.986 | S. cerevisiae deletion strains, locus YKL009W, strain mrt4, stronger effect = lower value 1.02 | S. cerevisiae deletion strains, locus YKL068W, stronger effect = lower value 1.02 | S. cerevisiae deletion strains, locus YKL085W, strain MDH1 (second series), stronger effect = lower value 1.02 | S. cerevisiae deletion strains, locus YKL085W, strain MDH1, stronger effect = lower value 1.02 | S. cerevisiae deletion strains, locus YKL160W, strain elf1, stronger effect = lower value 1.02 | S. cerevisiae deletion strains, locus YKL190W, strain CNB1, stronger effect = lower value 1.01 | S. cerevisiae deletion strains, locus YKR001C, strain vps1, stronger effect = lower value 1.03 | S. cerevisiae deletion strains, locus YKR026C, strain gcn3, stronger effect = lower value 1.05 | S. cerevisiae deletion strains, locus YKR091W, strain srl3, stronger effect = lower value 1.02 | S. cerevisiae deletion strains, locus YLL001W, strain dnm1, stronger effect = lower value 1.02 | S. cerevisiae deletion strains, locus YLL026W, stronger effect = lower value 1.01 | S. cerevisiae deletion strains, locus YLL041C, strain sdh2, stronger effect = lower value 1.02 | S. cerevisiae deletion strains, locus YLR027C, strain aat2, stronger effect = lower value 1.01 | S. cerevisiae deletion strains, locus YLR039C, strain RIC1, stronger effect = lower value 1.02 | S. cerevisiae deletion strains, locus YLR058C, strain SHM2, stronger effect = lower value 1.02 | S. cerevisiae deletion strains, locus YLR102C, strain apc9, stronger effect = lower value 1.03 | S. cerevisiae deletion strains, locus YLR113W, strain HOG1, stronger effect = lower value 1.05 | S. cerevisiae deletion strains, locus YLR221C, strain rsa3, stronger effect = lower value 0.979 | S. cerevisiae deletion strains, locus YLR258W, strain gsy2, stronger effect = lower value 1.02 | S. cerevisiae deletion strains, locus YLR262C, strain YPT6 (second series), stronger effect = lower value 1 | S. cerevisiae deletion strains, locus YLR262C, strain YPT6, stronger effect = lower value 1.01 | S. cerevisiae deletion strains, locus YLR268W, strain sec22, stronger effect = lower value 1.04 | S. cerevisiae deletion strains, locus YLR320W, strain mms22, stronger effect = lower value 1 | S. cerevisiae deletion strains, locus YLR330W, strain CHS5, stronger effect = lower value 1.01 | S. cerevisiae deletion strains, locus YLR342W, strain FKS1 (second series), stronger effect = lower value 1.02 | S. cerevisiae deletion strains, locus YLR342W, strain FKS1, stronger effect = lower value 1.02 | S. cerevisiae deletion strains, locus YLR357W, strain rsc2, stronger effect = lower value 1.03 | S. cerevisiae deletion strains, locus YLR370C, strain arc18, stronger effect = lower value 1.02 | S. cerevisiae deletion strains, locus YLR371W, strain rom2, stronger effect = lower value 1.03 | S. cerevisiae deletion strains, locus YLR384C, strain iki3, stronger effect = lower value 1.02 | S. cerevisiae deletion strains, locus YLR418C, strain cdc73, stronger effect = lower value 1.04 | S. cerevisiae deletion strains, locus YML016C, strain PPZ1, stronger effect = lower value 1.01 | S. cerevisiae deletion strains, locus YML032C, strain rad52, stronger effect = lower value 1.01 | S. cerevisiae deletion strains, locus YML120C, strain ndi1, stronger effect = lower value 1.04 | S. cerevisiae deletion strains, locus YML124C, strain tub3, stronger effect = lower value 1.03 | S. cerevisiae deletion strains, locus YMR058W, strain fet3, stronger effect = lower value 1.04 | S. cerevisiae deletion strains, locus YMR078C, strain ctf18, stronger effect = lower value 1.04 | S. cerevisiae deletion strains, locus YMR125W, strain sto1, stronger effect = lower value 1.04 | S. cerevisiae deletion strains, locus YMR129W, stronger effect = lower value 1.01 | S. cerevisiae deletion strains, locus YMR205C, strain PFK2, stronger effect = lower value 1.04 | S. cerevisiae deletion strains, locus YMR223W, strain ubp8, stronger effect = lower value 1.02 | S. cerevisiae deletion strains, locus YMR231W, strain pep5, stronger effect = lower value 1.02 | S. cerevisiae deletion strains, locus YMR263W, strain SAP30, stronger effect = lower value 1.02 | S. cerevisiae deletion strains, locus YMR307W, strain GAS1, stronger effect = lower value 1.03 | S. cerevisiae deletion strains, locus YNL067W, strain RPL9B, stronger effect = lower value 1.02 | S. cerevisiae deletion strains, locus YNL071W, strain lat1, stronger effect = lower value 1.01 | S. cerevisiae deletion strains, locus YNL153C, strain GIM3, stronger effect = lower value 1.01 | S. cerevisiae deletion strains, locus YNL183C, strain NPR1, stronger effect = lower value 0.968 | S. cerevisiae deletion strains, locus YNL209W, strain ssb2, stronger effect = lower value 1.01 | S. cerevisiae deletion strains, locus YNL233W, strain BNI4, stronger effect = lower value 1.01 | S. cerevisiae deletion strains, locus YNL248C, strain rpa49, stronger effect = lower value 0.948 | S. cerevisiae deletion strains, locus YNL250W, strain rad50, stronger effect = lower value 1.01 | S. cerevisiae deletion strains, locus YNL271C, strain bni1, stronger effect = lower value 1.03 | S. cerevisiae deletion strains, locus YNL298W, strain CLA4, stronger effect = lower value 1.04 | S. cerevisiae deletion strains, locus YNL307C, strain MCK1, stronger effect = lower value 1.04 | S. cerevisiae deletion strains, locus YNL322C, strain KRE1 (second series), stronger effect = lower value 1.01 | S. cerevisiae deletion strains, locus YNL322C, strain KRE1, stronger effect = lower value 1 | S. cerevisiae deletion strains, locus YNR049C, strain mso1, stronger effect = lower value 1.02 | S. cerevisiae deletion strains, locus YNR052C, strain pop2, stronger effect = lower value 1.01 | S. cerevisiae deletion strains, locus YOL012C, strain htz1 1.96 | S. cerevisiae deletion strains, locus YOL147C, strain pex11, stronger effect = lower value 1.03 | S. cerevisiae deletion strains, locus YOR001W, strain rrp6, stronger effect = lower value 1.04 | S. cerevisiae deletion strains, locus YOR061W, strain CKA2, stronger effect = lower value 1.01 | S. cerevisiae deletion strains, locus YOR069W, strain VPS5, stronger effect = lower value 1.01 | S. cerevisiae deletion strains, locus YOR070C, strain gyp1, stronger effect = lower value 1.01 | S. cerevisiae deletion strains, locus YOR080W, strain dia2, stronger effect = lower value 1.03 | S. cerevisiae deletion strains, locus YOR083W, strain WHI5, stronger effect = lower value 1.03 | S. cerevisiae deletion strains, locus YOR106W, strain vam3, stronger effect = lower value 1.03 | S. cerevisiae deletion strains, locus YOR136W, strain idh2, stronger effect = lower value 1.03 | S. cerevisiae deletion strains, locus YOR144C, strain elg1, stronger effect = lower value 1.02 | S. cerevisiae deletion strains, locus YOR184W, strain ser1, stronger effect = lower value 1.03 | S. cerevisiae deletion strains, locus YOR231W, strain MKK1, stronger effect = lower value 1.01 | S. cerevisiae deletion strains, locus YOR265W, strain rbl2, stronger effect = lower value 1.02 | S. cerevisiae deletion strains, locus YOR270C, strain vph1, stronger effect = lower value 1.04 | S. cerevisiae deletion strains, locus YOR290C, strain snf2, stronger effect = lower value 1.01 | S. cerevisiae deletion strains, locus YOR316C, strain cot1, stronger effect = lower value 1.03 | S. cerevisiae deletion strains, locus YPL051W, strain arl3, stronger effect = lower value 1.02 | S. cerevisiae deletion strains, locus YPL055C, strain LGE1, stronger effect = lower value 1.03 | S. cerevisiae deletion strains, locus YPL078C, strain atp4, stronger effect = lower value 1.03 | S. cerevisiae deletion strains, locus YPL106C, strain sse1, stronger effect = lower value 1.03 | S. cerevisiae deletion strains, locus YPL240C, strain hsp82, stronger effect = lower value 1.01 | S. cerevisiae deletion strains, locus YPL241C, strain CIN2, stronger effect = lower value 1 | S. cerevisiae deletion strains, locus YPL256C, strain CLN2, stronger effect = lower value 1.01 | S. cerevisiae deletion strains, locus YPR119W, strain clb2, stronger effect = lower value 1.03 | S. cerevisiae deletion strains, locus YPR141C, strain kar3, stronger effect = lower value 1.04 | S. cerevisiae deletion strains, locus YPR163C, strain tif3, stronger effect = lower value 1.04 | S. cerevisiae deletion strains, locus YPR167C, strain met16, stronger effect = lower value 1.03 | S. cerevisiae deletion strains, strain wtn01, stronger effect = lower value 1.02 | S. cerevisiae strains, strain wild type, stronger effect = lower value 1.01
